ERG-DNA inh: inhibitors of human ERG Ets domain-DNA interaction. fluorescence polarization, His-ERG Ets domain / labelled DNA. P11308. Potency, µM (top dose mostly 76.9 µM), without a hit: top-dose FP activity, negative = inhibition, hits mostly inhibitors. AID 624246. 0.028% of 370,000 active; active = well fitted inhibition curve with a large enough effect in the polarisation, with a control signal flat; inconclusive = small, poorly fitted or top-dose-only effect, or effect the other way, or a change in a side signal; inactive = no such curve, though single readings can be large or run the other way; the % refers to the polarisation;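 also: polarization taken with two DNA probes labelled with fluorescein and Texas red; % of control where 0% means no effect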
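His-tagged ERG Ets domain (1 uM in the protein solution; 300mM KCl, 50mM Tris-HCl, 1mM EDTA, 1mM DTT, pH 7.5) received compound, then a probe mix of 5 nM fluorescein-DNA and 100nM Texas-615-DNA. Fluorescence polarization was read for both dyes.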
EPAC1 antagonist: EPAC1 (human) antagonism | O95398 | EPAC1 GEF assay, Rap1b-BODIPY-GDP exchange fluorescence | Potency, µM (series often up to 115 µM), for inactives: at the highest dose activity change, negative = inhibition, actives largely listed as inhibitors | 0.14% of 360,000 active;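 also: plate controls were vehicle for no effect and positive control for full effect; nearly all actives have a fitted effect of over 50% in size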
EPAC2 antagonist: EPAC2 (human) antagonism. EPAC2 GEF exchange of Rap1B-BODIPY-GDP, fluorescence. AID 720708. 0.18% of 360,000 active. Potency, µM (top dose mostly 114 µM), without a hit: top-dose activity, negative = inhibition, usual class: inhibitors. Q8WZA2; also: % is scaled to controls: 0 for no effect and ±100 for the full control effect; nearly all actives have a fitted effect of over 45% in size
Target sequence (Q8WZA2 whole entry, looked up): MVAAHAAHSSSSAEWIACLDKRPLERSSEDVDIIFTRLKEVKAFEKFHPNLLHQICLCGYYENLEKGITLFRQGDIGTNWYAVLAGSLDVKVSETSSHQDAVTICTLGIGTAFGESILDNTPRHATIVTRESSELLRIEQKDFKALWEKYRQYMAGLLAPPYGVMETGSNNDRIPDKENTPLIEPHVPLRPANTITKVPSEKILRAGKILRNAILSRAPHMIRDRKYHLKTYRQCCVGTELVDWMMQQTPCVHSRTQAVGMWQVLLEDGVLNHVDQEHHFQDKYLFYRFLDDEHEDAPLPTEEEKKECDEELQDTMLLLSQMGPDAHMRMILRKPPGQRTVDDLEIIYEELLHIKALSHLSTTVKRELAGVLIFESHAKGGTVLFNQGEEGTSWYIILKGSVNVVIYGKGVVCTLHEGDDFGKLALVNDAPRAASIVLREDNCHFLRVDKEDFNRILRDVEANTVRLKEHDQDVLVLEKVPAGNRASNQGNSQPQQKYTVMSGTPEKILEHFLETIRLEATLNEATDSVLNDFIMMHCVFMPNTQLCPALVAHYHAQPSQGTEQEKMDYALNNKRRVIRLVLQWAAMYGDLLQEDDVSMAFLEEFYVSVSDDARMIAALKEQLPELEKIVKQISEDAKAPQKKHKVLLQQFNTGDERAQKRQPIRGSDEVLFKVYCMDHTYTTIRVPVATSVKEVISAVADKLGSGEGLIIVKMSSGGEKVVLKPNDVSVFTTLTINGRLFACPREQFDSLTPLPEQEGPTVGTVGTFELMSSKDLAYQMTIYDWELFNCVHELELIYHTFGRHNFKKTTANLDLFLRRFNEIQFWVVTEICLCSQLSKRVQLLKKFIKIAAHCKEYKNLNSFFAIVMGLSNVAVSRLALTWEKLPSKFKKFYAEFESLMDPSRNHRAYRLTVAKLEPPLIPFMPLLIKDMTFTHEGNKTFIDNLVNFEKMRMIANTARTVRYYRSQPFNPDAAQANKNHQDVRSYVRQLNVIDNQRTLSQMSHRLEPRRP
EPAC1 ag: activates human EPAC1 exchange factor; O95398; EPAC1 agonist qHTS, biochemical assay; response scale: 100% = response to 6.5 mM cAMP; Potency, µM (series often up to 154 µM), for the others: top-dose activation, hits mostly activators; 0.073% of 360,000 active; also: nearly all actives have a fitted effect of over 60% in size
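EPAC1 100 nM, Rap1B–BODIPY-GDP 250 nM, unlabeled GDP 50 uM; compound titration; 5 min RT; kinetic read ex480/em540 at 5-min intervals ×30 min; data normalized to 6.5 mM cAMP agonist control.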
RGS4 inhibitor: blocks human RGS4-accelerated GTP hydrolysis; 0.039% of 390,000 active; P49798; Transcreener GDP fluorescence polarization, RGS4-accelerated GTP hydrolysis; Potency, µM (doses to about 114 µM), inactives show at the top dose activity change, negative = inhibition, hits mostly inhibitors; AID 504845; also: % is scaled to controls: 0 for no effect and ±100 for the full control effect; nearly all actives have a fitted effect of over 75% in size
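MLSMR compounds (23 nl, pin-transferred) preincubated 10 min at room temperature with a 500nM (2x) first reagent, then RGS4 at 900nM (2x) plus Transcreener GDP mix added; fluorescence polarization (620/688 nm) read before and after 90 min at 30 °C.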
EPAC2 agonist: activates human EPAC2 exchange factor; Q8WZA2; EPAC2 activation, biochemical qHTS; response scale: 100% = 6.5 mM cAMP response; Potency, µM (titrated, usually from 154 µM), for inactives: at the highest dose activation, actives largely listed as activators; 0.079% of 360,000 active; also: nearly all actives have a fitted effect of over 50% in size
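EPAC2 (100 nM) mixed with Rap1B loaded with BODIPY-GDP (250 nM) plus 50 uM unlabeled GDP; compounds pinned in, 5 min RT, then read every 5 min for 30 min (ex 480, em 540 nm). Normalized to cAMP control.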
An asterisk follows results filed as active; ? = inconclusive; . = no result shown; [ ] = remark or other dose. Hits are enriched below; roughly 0.4% of the tested compounds scored in any of these assays. Unless noted, calls follow the shape of the dose curve; as a rule, active = well fitted curve in the direction sought with a large enough effect; inconclusive = small, poorly fitted or top-dose-only effect, or another doubt; inactive = no such curve, though single readings can be large; an effect the other way counts as inactive or inconclusive. Potency is read from the fitted curve at half-maximal effect.

SMILES | ERG-DNA inh | EPAC1 antagonist | EPAC2 antagonist | EPAC1 ag | RGS4 inhibitor | EPAC2 agonist
CCCC1(C)C(C#N)C(=O)NC(=O)C1C#N (stereo not given) | 18.4% | 6.6% | -11.7% | 3.7% | -12.7% | -2.1%
CCOc1ccc(S(=O)(=O)Nc2nc3ccccc3nc2-n2ccc(=NC(=O)c3cccs3)cc2)cc1 | 6.5% | -14.4% | 40.8% | ? | 10.7% | 100µM*
Cc1ccc(C(CCN(Cc2ccccc2)C(=O)c2ccco2)c2ccco2)cc1 (stereo not given) | 19.0% | 50.1µM* | ? | 0.2% | ? | -2.5%
Cc1ccc(-n2ncc(C(=O)NCCN3CCN(C)CC3)c2C2CCN(C(=O)OC(C)(C)C)CC2)c(C)c1 | -0.1% | . | . | . | 16.6% | .
O=C1/C(=C/c2ccccn2)SC(=S)N1NS(=O)(=O)c1ccccc1 | -7.9% | -28.1% | -14.3% | 0.5% | 2.2% | -5.6%
O=C1NNC(c2ccccc2)=N/C1=C\c1ccccc1Cl | 1.8% | 39.8µM* | ? | 2.0% | -51.4% | 26.2%
CC1=CC(C)(C)N(C(=O)CCl)c2cc(C)ccc21 | -1.2% | -9.1% | 50.1µM* | -5.1% | -11.0% | 5.9%
Cc1ccc(NC(=O)c2cccc(NC(=O)/C=C/c3ccco3)c2)cc1C | . | ? | -2.3% | 0.6% | -44.1% | -3.1%
CC[n+]1c(/C=C/C=C/N(C(C)=O)c2ccccc2)sc2ccccc21 | 13.6% | 17.7% | 91.7% | ? | ? | 100µM*
COc1ccccc1OCC(=O)Nc1c(C(=O)c2ccc(F)cc2)oc2ccccc12 | 2.9% | . | . | . | 0.9% | .
COc1ccc(C2C=C3CNS(=O)(=O)C3CC2OC(=O)c2ccc(Cl)cc2)cc1 (stereo not given) | . | . | . | . | 15.0% | .
CC(C)C(C(=O)O)N1C(=O)/C(=C/C=C/c2ccco2)SC1=S (stereo not given) | 98.4% | 56.2µM* | -17.6% | 9.0% | ? | 1.1%
COc1ccc(C2=CC(=O)C[C@H](CN3C(=O)c4ccccc4C3=O)N(C(=O)OC(C)(C)C)O2)cc1 | 3.2% | -9.1% | ? | -1.7% | 4.0% | -5.9%
C#CCOCCOCCOCCNc1nc(N2CCN(C(=O)CCCCCCCCCCNC(=O)[C@H](CCCCN)n3cc(C)nn3)CC2)nc(N2CCN(C(=O)CCCCCCCCCCNC(=O)[C@H](CCCN=C(N)N)n3cc(C[C@@H](C)CC)nn3)CC2)n1 | 9.2% | 50.1µM* | -20.9% | 5.2% | ? | 18.8%
Cc1ccc(-c2nn(-c3ccccc3)cc2C=C2SC(=S)N(CCS(=O)(=O)O)C2=O)cc1 | . | 7.94µM* | 44.7µM* | -12.0% | . | 1.2%
Cc1ccc(C)n1-c1cc([N+](=O)[O-])ccc1-n1ccnc1 | -9.1% | 18.9% | -12.9% | -0.2% | -7.1% | -3.0%
C=CCn1cc(/C=C/c2cc[n+](C)cc2)c2ccccc21 | 2.6% | 42.8% | 123.8% | ? | -29.6% | 100µM*
CC1CC(C)CN(S(=O)(=O)c2ccc3c(c2)CCN3C(=O)CCC(=O)O)C1 (stereo not given) | 11.6% | -5.2% | -18.2% | -7.1% | 17.2% | 2.4%
N#Cc1cc(C(=O)c2ccccc2O)cn(-c2nccs2)c1=O | 8.0% | 62.3% | 77.2% | 89.1µM* | -36.5% | 100µM*
CC1=C(C(=O)OCc2ccc3c(c2)OCO3)C(c2ccccc2OCc2ccccc2)NC(=O)N1 (stereo not given) | . | -4.4% | -1.0% | 8.5% | -12.9% | -8.2%
Cc1cccc(C)c1NC(=O)Cn1c(=O)n(Cc2ccccc2)c(=O)c2c(C)c(C(=O)N(C)C)sc21 | -6.2% | . | . | . | 19.4% | .
CCCCCC(=O)NCC(C)NC(=O)CCCCC (stereo not given) | -8.5% | -8.0% | 1.0% | -5.5% | 12.3% | -3.0%
CCn1nc(-c2ccccc2C)nc2c(=O)n(C)c(=O)nc1-2 | . | . | . | . | -39.9% | .
COc1cccc2c1C(=O)c1c(O)c3c(c(O)c1C2=O)C[C@](O)(C(C)=O)C[C@H]3O[C@@H]1C[C@@H](N)[C@@H](O)[C@@H](C)O1 | ? | 40.7% | 53.1% | 5.4% | -28.4% | -0.3%
Cc1cccc(N2CCN(S(=O)(=O)c3ccc4c(c3)CCN4C(=O)CCC(=O)O)CC2C)c1 (stereo not given) | 2.0% | 20µM* | 61.4% | 56.2µM* | -3.9% | 12.7%
SMILES | ERG-DNA inh | EPAC1 antagonist | EPAC2 antagonist | EPAC1 ag | RGS4 inhibitor | EPAC2 agonist
O=C(Nc1ccccc1C(=O)O)c1cccc(NC(=O)c2ccccc2Br)c1 | -13.7% | -20.6% | 0.5% | -4.2% | -3.3% | 4.7%
O=C1c2ccccc2-c2onc3ccc(N4CCCC4)c1c23 | 17.8µM* | 145.5% | 124.5% | -152.2% | ? | -123.7%
O=S(=O)(c1ccc(Br)cc1)N1CCOCC1 | . | . | . | . | 17.5% | .
CCCCC(CC)C(=O)Nc1ccc(C#N)cc1 (stereo not given) | 4.0% | -17.7% | -2.8% | 4.3% | -7.7% | 5.0%
Nc1ncnc2c1nc(Sc1ccc(Cl)cc1)n2[C@@H]1O[C@@H]2COP(=O)(O)O[C@H]2[C@H]1O | 0.2% | ? | 2.82µM* | ? | 7.3% | ?
COC(=O)C1=C(C)NC(=O)NC1c1ccccc1 (stereo not given) | 2.2% | -16.6% | 8.6% | 0.0% | -4.0% | 8.2%
c1csc(-c2nc(N3CCN(Cc4ccc5c(c4)OCCO5)CC3)c3ccccc3n2)c1 | . | . | . | . | 6.0% | .
O=C(Nc1c(Cl)cc([N+](=O)[O-])cc1Cl)c1cc(Cl)cc(Cl)c1O | . | . | . | . | -8.1% | .
COc1ccc(NC(=O)C2=C(C)Nc3ncnn3C2c2cccn2C)cc1 (stereo not given) | 1.0% | . | . | . | -2.3% | .
Cc1cccc(C)c1-n1c(C)cc(/C=N\Nc2ccc([N+](=O)[O-])cn2)c1C | -5.9% | -0.9% | -1.6% | -17.8% | -45.3% | 3.98µM*
NS(=O)(=O)c1ccc(NC(=O)Cc2c(F)cccc2Cl)cc1 | 1.2% | -18.1% | 28.2µM* | 1.0% | 8.2% | -2.0%
O=C(CSc1nnc(CN2CCOCC2)n1-c1ccccc1)N1CCc2ccccc21 | 10.0% | 5.9% | 3.8% | -0.1% | 0.1% | 1.1%
S=c1[nH]nc(-c2cc(-c3ccccc3)n[nH]2)n1/N=C/c1ccc(Cl)c(Cl)c1 | 2.7% | 56.2µM* | ? | 63.1µM* | ? | 4.7%
CC[n+]1c(/C=C/C=C2/N(C)c3ccccc3C2(C)C)sc2ccccc21 | . | . | . | . | 21.2µM* | .
O=[N+]([O-])c1cc([N+](=O)[O-])c2oc(-c3ccccc3)c(Br)c2c1O | 3.8% | 25.1µM* | 20µM* | 5.5% | -24.6%[56.9 µM] | -6.8%
O=C(Cn1ccc(=O)[nH]c1=O)NCCO | -7.8% | 15.6% | 7.5% | -9.1% | 1.8% | -0.4%
C=CCOc1c(Br)cc(/C=N/O)cc1OCC | -10.1% | -10.2% | ? | -3.1% | -6.1% | -10.0%
COc1cccc(NS(=O)(=O)c2ccc3c(c2)C2C=CCC2C(c2ccc(C(=O)O)cc2)N3)c1 (stereo not given) | . | 50.1µM* | 3.2% | -7.3% | ? | -3.9%
CCOc1cc(/C=C2\C(=O)N(c3nc(-c4ccc(Br)cc4)cs3)N=C2c2ccccc2)ccc1O | 14.3% | 35.5µM* | 3.0% | -4.6% | ? | -14.0%
N#Cc1ccc(NCCc2ccccn2)c([N+](=O)[O-])c1 | -25.4% | 2.2% | 0.8% | -7.4% | 3.9% | 1.9%

Compound activity: PubChem BioAssay, National Center for Advancing Translational Sciences (NCATS)
